Results on 39 compounds are retold here after PubChem BioAssay (NCATS).

Several values for one entry are separate records, joined by “and”; a condition that tells them apart may be missing. Identical values can stand only once. Results filed as inconclusive are left out. Where a structure was tested more than once in an assay, its records may differ in their call. Values without a mark were called inactive. Activity calls are given as the source filed them. The call rests on the fitted dose curve; in most records, active means well fitted cell-killing curve with a large enough effect; inconclusive means small, poorly fitted or top-dose-only effect; inactive means flat fitted curve, though single readings scatter.
On the % scale 0 is the no-effect control and ±100 the full control effect.

The assay can be described thus: Cellular viability qHTS for adrenocortical cancer (ACC) cell line SW-13 (AID 1963989). Further: nearly all actives have a fitted effect of over 65% in size.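 On activity (max response): cells grown in serum-free medium with ITS supplement.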 To be noted: SW-13 ACC cells viability, CellTiter-Glo, 48 h; activity (max response): stronger effect = lower value. From the text:
PI: Naris Nilubol, MD Surgical Oncology Program, National Cancer Institute (NCI) National Institute of Health (NIH), Bethesda, Maryland Adrenocortical cancer (ACC) is a rare malignancy with poor survival outcomes and few treatment options. Currently, mitotane is the only FDA-approved therapy for ACC. Although adjuvant radiation therapy is rarely utilized, it has the potential to improve survival in select cases. Through a quantitative high-throughput drug screen (qHTS), we identified auranofin (AF), a thioredoxin reductase (TXNRD) inhibitor, as a promising candidate drug. This study aims to evaluate whether AF can enhance the efficacy of radiation therapy in the treatment of ACC. Two human ACC cell lines, SW-13 and NCI-H295R, were screened using the National Center for Advancing Translational Sciences (NCATS) Pharmaceutical Collection (NPC) and the Mechanism Interrogation PlatE (MIPE) library (~4,991 compounds). CellTiter-Glo (Cat # G7570, Promega, Madison, WI) was utilized to measure cell viability. Described herein are the results of the corresponding viability assay.
PROTOCOL TABLE (as described by Inglese J, Shamu CE and Guy RK. 2007) SEQUENCE No. (e.g., 1, 2, 3, etc.); […] (e.g., Cells, Incubation, Reagent, etc.); VALUE; DESCRIPTION. 1; Cells; 5 uL; white, solid-bottom, 1536-well tissue-culture treated plates. 2; Time; overnight culture at 37C with 5% CO2. 3; Compounds and control; 23 nL; Kalypsis pin tool (Wako USA) equipped with a 1536-well pin head to transfer to the assay plates. 4; Time; 48 hours; 37C with 5% CO2. 5; Reagent; 4 uL; CellTiter-Glo luminescent substrate mix. 6; Time; 20 min at room temperature. 7; Detection; Luminescence; ViewLux plate reader NOTES (numbers refer to Sequence numbers above) 1. SW13 cells were harvested from a T175 flask and resuspended in ITS-supplemented DMEM serum-free medium at a concentration of 300 000 cells/mL. Then 5 uL of resuspended cells were dispensed into each well of white, solid-bottom, 1536-well tissue-culture-treated plates using a multidrop combi dispenser. The plates were covered with stainless steel gasket lids. 2-3. The plates were cultured overnight at 37C with 5% CO2. Twenty-three nL of compounds (eight selected concentrations from the NPC / MIPE) or positive control (10 mM stock of bortezomib) in DMSO was transferred to each well of the assay plate using a pin tool (Kalypsys, San Diego, CA, USA). The final concentration of the compounds in the 5 uL assay volume ranged from 0.5 nM to 46 uM. 4-6. After 48 hours of incubation at 37C and 5% CO2, 4 uL of CellTilter-Glo luminescent substrate mix (Promega, Madison, WI, USA) was added to each well. Then the plates were incubated for 20 minutes at room temperature. 7. After incubation, luminescence was measured using a ViewLux plate reader (PerkinElmer, Waltham, MA, USA) with a clear filter was used to measure the number of metabolically competent cells. To determine compound activity in the qHTS assay, the titration-response data for each sample was plotted and modeled by a four-parameter logistic fit yielding IC50 and efficacy (maximal response) values. […] REFERENCES: Inglese J, Shamu CE and Guy RK, Reporting data from high throughput screening of small molecule libraries, Nature Chemical Biology, 2007, 3(8): 438-441. doi.org/10.1038/nchembio0807-438.
For orientation: Quantitative high-throughput screening tests each substance at several concentrations.
As to `OC[C@H](Cc1ccccc1)Nc1nc(Oc2ccc3c(c2)CCC3)nc2c1ncn2Cc1ccc(-c2ccccc2)cc1`, the activity (max response) is -12.9%.

For the compound `C[C@@H]1CC[C@@]2(OC1)O[C@H]1C[C@H]3[C@@H]4CC[C@H]5C[C@@H](O)CC[C@]5(C)[C@H]4CC(=O)[C@]3(C)[C@H]1[C@@H]2C`, the activity (max response) is 5.1%. As to `CN[C@@H](C)C(=O)N[C@@H]1C(=O)N(Cc2c(C)ccc3ccccc23)c2ccc(C#N)cc2N(C(C)=O)[C@H]1C`, the activity (max response) was 3.96%. As for `COc1cc(C(=O)N2CCCCCCC2)cc(OC)c1OC`, the activity (max response) was 6.12%.

With `c1ccc2c(c1)CCc1ccccc1N2`, the activity (max response) is -6.25%.

Turning to `CC[C@@]1(c2ccccc2)NC(=O)N(C)C1=O`, the activity (max response) was 8.31%. Same read-out and setting: in the case of `CCCCCN(C)CCC(O)(P(=O)(O)O)P(=O)(O)O` it was -15.6%; in that of `CN(c1nccc(=O)[nH]1)C1CCN(c2nc3ccccc3n2Cc2ccc(F)cc2)CC1`, 5.56%; in that of `CCNC(=O)NCCCOc1cccc(CN2CCCCC2)c1`, -6.89%. On to `O=C(CCCCCCC(=O)Nc1ccccc1)NO`, for which the Potency was 4.11 µM (active) and 3.16 µM (active). For the compound `CC(=O)Nc1nnc(S(N)(=O)=O)s1`, the activity (max response) is 5.04%. For `CC1CCc2cc(F)cc3c(=O)c(C(=O)O)cn1c23` (stereo not given), the activity (max response) was 5.01%. The same measure, in the same setting: in the case of `Cc1[nH]nc(C(F)(F)F)c1Cc1sc2c(c1C(=O)N1C[C@](C)(O)CO1)c(=O)n(C)c(=O)n2C(C)C` it was 14.8%; in that of `O=c1[nH]c(=O)n([C@H]2CCCO2)cc1F`, -5.11%. On to `Cc1cc(NS(=O)(=O)c2ccc(N)cc2)no1`, for which the activity (max response) was 13.2%. As for `S=c1[nH]c2ccccc2s1`, the activity (max response) is 3%. The same measure, in the same setting: with `CN(CCOc1ccc(CC2SC(=O)NC2=O)cc1)c1ccccn1` (stereo not given) the figure was -2.77% and -12.8%.

On to `C[C@@H]1CCN(C(=O)CC#N)C[C@@H]1N(C)c1ncnc2[nH]ccc12`, for which the activity (max response) was -8.3%.

For `COc1cc2c(cc1OCCCN1CCCC1)N=C(N)C21CCC1`, the activity (max response) was -9.17%.

Consider `NNC(=O)c1ccncc1`, for which the activity (max response) is 13.1% and -0.369%. `O=C1CN(/N=C/c2ccc([N+](=O)[O-])o2)C(=O)N1`: the activity (max response) is -20.9%. As for `Clc1ccc(C(Cn2ccnc2)OCc2ccc(Sc3ccccc3)cc2)c(Cl)c1` (stereo not given), the Potency is 31.6 µM (active). In the case of `COc1cccc(-c2cc(F)ccc2C2Cc3nc(N)nc(C)c3C(=O)N2)n1` (stereo not given), the Potency was 0.112 µM (active). For the compound `CC(C)[C@H](N)C(=O)OCCOCn1cnc2c(=O)[nH]c(N)nc21`, the activity (max response) is -3.62% and -11.6%. Consider `Cc1c(F)cc(C(=O)NC2CC2)cc1-c1ccc(C(=O)NCC(C)(C)C)cn1`, for which the activity (max response) was 1.4%. Take `CCNC(=O)CCC/C=C\C[C@@H]1[C@@H](/C=C/C(O)CCc2ccccc2)[C@@H](O)C[C@@H]1O` (stereo not given in full): the activity (max response) is -10.9%. For the compound `COc1ccc(Cl)c(Nc2ncnc3cc(OCC4CCN(C)CC4)c(OC)cc23)c1`, the Potency is 15.8 µM (active). Turning to `Cn1c(=O)c2c(ncn2C)n(C)c1=O`, the activity (max response) is -5.31% and -10.5%. For the compound `C[C@H](NC(=O)c1sccc1OCc1ccc(Cl)cc1)c1ccccc1`, the Potency was 25.1 µM (active). As for `OC(CCN1CCCCC1)(c1ccccc1)C1CC2C=CC1C2` (stereo not given), the activity (max response) is -4.13% and -26%. Still for that read-out and setting: with `COc1ccccc1N1CCN(CCCCNC(=O)c2ccc(-c3ccc(C(C)=O)cc3)cc2)CC1` the figure was -20.9%.

Take `COc1cc2c3c(n(CCCNCCO)c(=O)c2cc1OC)-c1cc2c(cc1C3=O)OCO2`: the Potency is 0.447 µM (active). Regarding `CC1=C(C(=O)O)N2C(=O)[C@@H](NC(=O)[C@H](N)C3=CCC=CC3)[C@H]2SC1`, the activity (max response) was -13.1%. For `CC(=O)N(CC(O)CO)c1c(I)c(C(=O)NCCO)c(I)c(C(=O)NCC(O)CO)c1I` (stereo not given), the activity (max response) is 7.39%. As to `C=CC(=O)N1CC[C@@H](Oc2nc(Nc3ccc(N4CCC(N5CCN(C)CC5)CC4)cc3)c(C(N)=O)nc2CC)C1`, the Potency was 1.43 µM (active). In the case of `CN(C)CCN(Cc1ccccc1)c1ccccn1`, the activity (max response) was -3.06%. As to `NC(=O)N/N=C/c1ccc([N+](=O)[O-])o1`, the Potency is 35.5 µM (active) and the activity (max response) was 4.16%. Turning to `Nc1ccc(N=Nc2ccccc2)c(N)n1`, the activity (max response) was -2.95%.

With `CN(C(Cc1ccc(OS(=O)(=O)c2cccc3cnccc23)cc1)C(=O)N1CCN(c2ccccc2)CC1)S(=O)(=O)c1cccc2cnccc12` (stereo not given), the activity (max response) was 5.6%.
